From the OligoGym collection

target: ANKRD53; assay: pooled miR-30 sensor sort-seq; sequence = guide strand; settings: shRNA

Compared with TTGCTTGGTATTGGAGACCAGA, TTCATCGAATGTGTCACGCAGG is higher in sensor-assay potency score (higher = more potent): -0.812 for the first, -0.608 for the second.

Going from TAGTAGAGAAATGTCCTGCCAT to TTGCTAACATTCCACATTGTGG, the sensor-assay potency score (higher = more potent) falls from -0.32 to -1.32.

target: ANTXR1; assay: as above; settings: shRNA

Going from TAAAGTGAGTGAATGAAGCTGG to TTGGAGAGTACCACTTCCGGGG, the sensor-assay potency score (higher = more potent) falls from 0.662 to -0.563.

First: TTTTCCATCAGTAAACACCTGC
Second: TTATATTCTGCCTTGTTCCAGA
The sensor-assay potency score (higher = more potent) of the first is higher: 0.177 for the first, -0.0343 for the second.

First: TTGTATACACACACATGCCTTA
Second: TTGAGTTTCTTACCACACCAGG
The sensor-assay potency score (higher = more potent) of the first is higher: -0.352 for the first, -1.02 for the second.

First: TTGATAATCACAGTGCAGCAGA
Second: TCATTGATCTTGAAGCTGCAGA
The sensor-assay potency score (higher = more potent) of the first is higher: -0.3 for the first, -0.552 for the second.

First: TTCTCATTGAGTGTGACCGAGT
Second: TTATTGATTAAACAGATCCAGA
The sensor-assay potency score (higher = more potent) of the first is higher: -0.633 for the first, -1.04 for the second.

With TGTCTCTACACTGTGAGCCTGG the sensor-assay potency score (higher = more potent) was -0.327.

target: ANXA11; assay: as above; settings: shRNA

Going from TCTTGAGACATTTCACCACGGC to TTAGAAACAGACATTCTTTTGG, the sensor-assay potency score (higher = more potent) rises from -0.11 to 0.574.

Compared with TCCGCTTATACTCTGATCTGAT, TTTGATCAAATCCTTGCCGTAA is higher in sensor-assay potency score (higher = more potent): -0.656 for the first, -0.559 for the second.

Going from TATTTTAGCAGCAAGAGGCTGT to TCTAGGACGGTGAATCTCGGGG, the sensor-assay potency score (higher = more potent) falls from 0.315 to -0.586.

First: TCTGATGTCCAGGAGGTCGGTC
Second: TTCTGCTTTGTAGGCTCTGTTT
The sensor-assay potency score (higher = more potent) of the first is higher: -0.593 for the first, -1.4 for the second.

Going from ATGCTCTTCTCAATGTCCCGGC to TTGAACTGCCCCGCATAGGTGG, the sensor-assay potency score (higher = more potent) falls from -0.72 to -0.724.

Going from TATTCTTGAGACATTTCACCAC to TCGTGGTACAGCGACTTGCCGT, the sensor-assay potency score (higher = more potent) falls from 0.412 to -1.23.

First: TTGAACTTGGACTCGTCTGTTC
Second: TATCTCATAAATGTCAAAGAGG
The sensor-assay potency score (higher = more potent) of the first is higher: -0.177 for the first, -1.14 for the second.

First: TTCATCAGTGCCAACCCCCTTG
Second: TAGGATCTGCTGCCGCTGCTTG
The sensor-assay potency score (higher = more potent) of the first is higher: 0.00983 for the first, -0.946 for the second.

First: TAAATGTCAAAGAGGACTGGGG
Second: ATACTCTGATCTGATGTCCAGG
The sensor-assay potency score (higher = more potent) of the first is higher: -0.276 for the first, -0.494 for the second.

Compared with TTTAATTCTCGGATGTGCTCAT, TTGAAAACTGCTACCAGGTGGG is lower in sensor-assay potency score (higher = more potent): 0.906 for the first, -0.0336 for the second.

First: TATACTCTGATCTGATGTCCAG
Second: ATCTTCAGCAGAATCTTCCGGT
The sensor-assay potency score (higher = more potent) of the first is lower: -0.656 for the first, 0.075 for the second.

target: ANXA5; assay: as above; settings: shRNA

Going from TTTCACAACAGCAAGGAGTAGT to TTTAGTTGCGAACTTCACTAAT, the sensor-assay potency score (higher = more potent) falls from -0.0711 to -0.975.

TAAACTTAGTAACATTAAGTAC showed a sensor-assay potency score (higher = more potent) of -0.822.
